Active and inactive are the calls of the source.
Assays:
[1] = tested on: Plasmodium falciparum Sir2 (PF13_0152, Sir2A); experiment: pfSir2 binders on small-molecule microarrays, primary screen, biochemical, small-molecule microarray, 635 nm fluorescence (AID 1098); settings: small-molecule microarray binding, fluorescence 635 nm; higher = more signal;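 also: score merges spot fluorescence intensity with its signal-to-noise ratio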
[2] = small-molecule microarray binders of probe aDKK1, primary screen, biochemical, biotinylated probe, 635/667 nm fluorescence (AID 1099); settings: higher = more signal;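 also: score merges 667nm spot fluorescence with signal to noise across triplicate slides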
[3] = small-molecule microarray binders of probe aCHRDL2, primary screen, biochemical, biotinylated probe, 635/667 nm fluorescence (AID 1100); settings: higher = more signal
[4] = splicing luciferase reporter signal modulators, primary screen, spliceosome inhibition project, cell-based, HEK293, splice +/- reporter (AID 1101); settings: luminescence, 24 h, higher = more signal, called active from +8 up or from −8 down;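 also: HEK293 cells carrying a splicing-competent luciferase reporter gene; test concentration not given here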
[5] = biological target: Fibroblast growth factor 10 (Homo sapiens) (UniProt O15520); experiment: FGF10 binders on small-molecule microarrays, primary screen, biochemical, small-molecule microarray, 635 nm fluorescence (AID 1102); settings: FGF10 binding, fluorescence 635 nm, higher = more signal
Chain of Fibroblast growth factor 10 (Homo sapiens) (O15520 whole entry, looked up): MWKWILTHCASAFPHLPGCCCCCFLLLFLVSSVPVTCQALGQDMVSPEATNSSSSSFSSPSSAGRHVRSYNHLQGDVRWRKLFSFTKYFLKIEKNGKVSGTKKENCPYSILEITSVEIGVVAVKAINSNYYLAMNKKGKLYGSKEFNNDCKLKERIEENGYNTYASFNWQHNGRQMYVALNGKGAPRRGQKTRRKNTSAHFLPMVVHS

[6] = tested on: glycogen synthase kinase-3 (GSK3A per assay name; protocol says GSK3B); experiment: GSK3 binders on small-molecule microarrays, primary screen, biochemical, small-molecule microarray, 635 nm fluorescence, GSK3A (AID 1103); settings: small-molecule microarray binding, fluorescence 635 nm; higher = more signal; also: the record names both GSK3A and GSK3B
[7] = biological target: Epidermal growth factor receptor (Homo sapiens) (UniProt P00533); experiment: EGFR binders on small-molecule microarrays, primary screen, biochemical, small-molecule microarray, 635 nm fluorescence (AID 1104); settings: EGFR binding, higher = more signal;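 also: score merges 667 nm emission intensity with spot signal to noise over triplicate slides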
Chain of Epidermal growth factor receptor (Homo sapiens) (P00533 whole entry, looked up): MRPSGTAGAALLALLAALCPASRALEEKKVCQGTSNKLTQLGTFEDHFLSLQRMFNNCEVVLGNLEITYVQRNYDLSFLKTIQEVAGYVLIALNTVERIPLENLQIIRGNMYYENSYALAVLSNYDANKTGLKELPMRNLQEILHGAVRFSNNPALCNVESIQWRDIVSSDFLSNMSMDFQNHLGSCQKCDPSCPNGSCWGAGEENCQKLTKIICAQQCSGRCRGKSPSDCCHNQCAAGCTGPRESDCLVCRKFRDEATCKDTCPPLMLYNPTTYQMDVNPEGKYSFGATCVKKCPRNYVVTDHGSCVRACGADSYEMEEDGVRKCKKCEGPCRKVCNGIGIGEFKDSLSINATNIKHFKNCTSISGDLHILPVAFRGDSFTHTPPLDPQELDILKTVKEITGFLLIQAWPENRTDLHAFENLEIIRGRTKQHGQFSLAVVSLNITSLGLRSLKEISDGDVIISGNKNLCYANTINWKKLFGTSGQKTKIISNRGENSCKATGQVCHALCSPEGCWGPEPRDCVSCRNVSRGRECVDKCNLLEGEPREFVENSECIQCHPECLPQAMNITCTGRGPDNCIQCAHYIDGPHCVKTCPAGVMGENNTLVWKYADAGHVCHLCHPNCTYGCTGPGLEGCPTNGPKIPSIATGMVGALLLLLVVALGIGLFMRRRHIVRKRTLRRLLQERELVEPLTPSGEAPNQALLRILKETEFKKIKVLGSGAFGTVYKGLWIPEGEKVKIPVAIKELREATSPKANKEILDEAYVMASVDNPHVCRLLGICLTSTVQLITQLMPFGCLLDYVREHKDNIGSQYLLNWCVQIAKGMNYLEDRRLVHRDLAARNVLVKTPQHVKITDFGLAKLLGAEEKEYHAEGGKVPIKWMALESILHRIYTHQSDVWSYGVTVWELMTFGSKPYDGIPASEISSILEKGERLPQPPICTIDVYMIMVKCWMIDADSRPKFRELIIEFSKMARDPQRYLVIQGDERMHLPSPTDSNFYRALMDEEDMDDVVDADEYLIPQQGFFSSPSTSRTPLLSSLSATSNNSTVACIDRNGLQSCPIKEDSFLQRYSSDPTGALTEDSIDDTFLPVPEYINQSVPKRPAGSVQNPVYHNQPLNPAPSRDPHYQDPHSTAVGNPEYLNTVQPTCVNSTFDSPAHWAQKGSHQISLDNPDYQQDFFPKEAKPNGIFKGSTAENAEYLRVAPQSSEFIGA

[8] = biological target: Follistatin-related protein 3 (Homo sapiens) (UniProt O95633); experiment: FSTL3 binders on small-molecule microarrays, primary screen, biochemical, small-molecule microarray, 635 nm fluorescence (AID 1105); settings: FSTL3 binding, higher = more signal;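 also: score merges emission near 667 nm and signal to noise per printed spot across three slides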
Chain of Follistatin-related protein 3 (Homo sapiens) (O95633 whole entry, looked up): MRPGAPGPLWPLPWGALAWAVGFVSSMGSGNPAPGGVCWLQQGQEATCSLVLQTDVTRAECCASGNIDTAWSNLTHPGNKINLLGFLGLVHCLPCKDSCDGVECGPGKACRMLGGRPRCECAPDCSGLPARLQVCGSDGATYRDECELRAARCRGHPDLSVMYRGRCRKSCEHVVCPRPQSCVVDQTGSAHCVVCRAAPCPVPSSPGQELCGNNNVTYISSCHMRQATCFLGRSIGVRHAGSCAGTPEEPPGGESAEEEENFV

[9] = biological target: Dickkopf-related protein 1 (Homo sapiens) (UniProt O94907); experiment: DKK1 binders on small-molecule microarrays, primary screen, biochemical, small-molecule microarray, 635 nm fluorescence scan (AID 1106); settings: DKK1 binding, higher = more signal;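 also: score merges emission near 667 nm with signal to noise over three replicate slides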
Chain of Dickkopf-related protein 1 (Homo sapiens) (O94907 whole entry, looked up): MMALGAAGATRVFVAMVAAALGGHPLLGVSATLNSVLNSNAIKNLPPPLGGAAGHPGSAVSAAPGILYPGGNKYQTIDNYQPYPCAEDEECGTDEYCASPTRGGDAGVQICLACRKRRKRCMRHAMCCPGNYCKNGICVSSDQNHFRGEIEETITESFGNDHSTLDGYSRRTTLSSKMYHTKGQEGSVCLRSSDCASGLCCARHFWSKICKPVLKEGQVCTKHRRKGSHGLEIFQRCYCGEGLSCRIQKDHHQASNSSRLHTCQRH

[10] = tested on: Inhibin beta A chain (activin A); experiment: INHBA (activin A) binders on microarrays, primary screen, biochemical, small-molecule microarray, 635 nm fluorescence scan (AID 1107); settings: small-molecule microarray binding, higher = more signal;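 also: mouse activin A protein probed at 4.33 µg/mL on printed slides; score merges bound-protein fluorescence near 667 nm with spot signal-to-noise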
[11] = tested on: Human papillomavirus type 1a protein E7 (residues 44-93); experiment: HPV1a E7 fragment binders on microarrays, primary screen, biochemical, small-molecule microarray, residues 44-93, 635 nm fluorescence (AID 1108); settings: small-molecule microarray binding, fluorescence 635 nm; higher = more signal;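 also: E7 fragment applied at 1 µg/mL in TBST for 1 h at 4 C; score combines spot fluorescence with its signal to noise ratio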
[12] = modulators of HCV replicon luciferase signal, primary screen, HCV replication inhibitor project, Huh7 cells, luciferase reporter (AID 1109); settings: 48 h, higher = more signal;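 also: huh7 hepatoma cells harbouring a luciferase neomycin HCV replicon reporter; luciferase luminescence as measure of HCV replicon replication; test concentration not given here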
[13] = biological target: Left-right determination factor 2 (Homo sapiens) (UniProt O00292); experiment: LEFTY2 binders on small-molecule microarrays, primary screen, biochemical, small-molecule microarray, 635 nm fluorescence scan (AID 1110); settings: LEFTY2 binding, higher = more signal
Chain of Left-right determination factor 2 (Homo sapiens) (O00292 whole entry, looked up): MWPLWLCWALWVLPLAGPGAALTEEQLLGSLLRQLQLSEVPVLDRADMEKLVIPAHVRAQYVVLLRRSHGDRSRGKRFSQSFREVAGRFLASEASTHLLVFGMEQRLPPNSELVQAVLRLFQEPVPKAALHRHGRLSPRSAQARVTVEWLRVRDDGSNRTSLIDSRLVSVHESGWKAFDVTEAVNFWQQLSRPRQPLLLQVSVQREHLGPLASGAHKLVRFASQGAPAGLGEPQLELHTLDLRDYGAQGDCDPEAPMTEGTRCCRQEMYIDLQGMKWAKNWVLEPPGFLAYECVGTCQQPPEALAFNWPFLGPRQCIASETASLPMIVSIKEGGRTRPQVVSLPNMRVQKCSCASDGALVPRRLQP

[14] = biological target: Calmodulin-1 (Homo sapiens) (UniProt P0DP23); experiment: CALM1 binders on microarrays, EGTA buffer, profiling panel, biochemical, small-molecule microarray, Cy5-labelled CALM1 (AID 1111); settings: Cy5-CALM1 binding fluorescence, higher = more signal;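 also: labelled calmodulin applied in Tris saline Tween buffer holding calcium plus EGTA and DTT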
[15] = biological target: Calmodulin-1 (Homo sapiens) (UniProt P0DP23); experiment: calcium-bound CALM1 binders on microarrays, profiling panel, artefact control for SMM control-protein annotation, biochemical, small-molecule microarray, Cy5-labelled CALM1, plus calcium (AID 1112); settings: Cy5-CALM1 binding fluorescence, higher = more signal;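 also: score merges spot fluorescence with signal to noise from triplicate slides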
[16] = small-molecule microarray binders of probe aWnt5a, primary screen, biochemical, biotinylated probe, 635/667 nm fluorescence (AID 1113); settings: higher = more signal;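 also: score merges 667 nm fluorescence intensity with signal-to-noise per printed feature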
[17] = small-molecule microarray binders of probe aShh, primary screen, biochemical, biotinylated probe, 635/667 nm fluorescence (AID 1114); settings: higher = more signal;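 also: probe is biotin-labelled aShh protein from a stem cell growth factor screen; measures binding of labelled protein to compounds printed on the slide; score merges feature fluorescence at 667 nm with signal-to-noise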
[18] = small-molecule microarray binders of probe aNog, primary screen, biochemical, biotinylated probe, 635/667 nm fluorescence (AID 1115); settings: higher = more signal;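 also: probe is biotinylated aNog protein used at 0.15 µg/mL for 1 h at 4 C; z-score combines 667 nm fluorescence of each spot with its signal to noise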
[19] = biological target: Torsin-1A-interacting protein 1 (Homo sapiens) (UniProt Q5JTV8); experiment: LAP1 binders from COS7 cell lysate, primary screen, small-molecule microarray, 635/667 nm fluorescence (AID 1116); settings: COS7-hLAP1 lysate binding, 635 nm fluorescence, higher = more signal
Chain of Torsin-1A-interacting protein 1 (Homo sapiens) (Q5JTV8 whole entry, looked up): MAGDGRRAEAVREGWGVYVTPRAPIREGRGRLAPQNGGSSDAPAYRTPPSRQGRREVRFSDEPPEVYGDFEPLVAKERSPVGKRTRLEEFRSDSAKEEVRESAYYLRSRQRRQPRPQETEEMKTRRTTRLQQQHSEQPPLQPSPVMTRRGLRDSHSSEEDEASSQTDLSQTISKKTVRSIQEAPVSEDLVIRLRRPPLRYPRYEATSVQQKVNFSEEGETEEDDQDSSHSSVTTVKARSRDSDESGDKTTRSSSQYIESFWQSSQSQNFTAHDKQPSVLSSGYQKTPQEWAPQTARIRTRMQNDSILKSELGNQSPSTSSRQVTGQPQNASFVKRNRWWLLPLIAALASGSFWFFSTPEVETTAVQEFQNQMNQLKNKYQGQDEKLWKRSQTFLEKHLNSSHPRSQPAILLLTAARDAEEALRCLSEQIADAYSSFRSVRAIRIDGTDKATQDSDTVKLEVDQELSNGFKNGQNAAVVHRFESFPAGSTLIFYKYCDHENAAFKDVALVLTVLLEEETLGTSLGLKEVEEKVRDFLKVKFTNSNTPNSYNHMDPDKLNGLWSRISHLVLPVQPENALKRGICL

[20] = biological target: Alpha-bungarotoxin (Bungarus multicinctus) (UniProt P60615); experiment: alpha-bungarotoxin binders on microarray, profiling panel, artefact control for SMM control protein annotation, biochemical, small-molecule microarray, Alexa647 label, 635/667 nm fluorescence (AID 1117); settings: alpha-BTX-A647 binding fluorescence, higher = more signal
Chain of Alpha-bungarotoxin (Bungarus multicinctus) (P60615 whole entry, looked up): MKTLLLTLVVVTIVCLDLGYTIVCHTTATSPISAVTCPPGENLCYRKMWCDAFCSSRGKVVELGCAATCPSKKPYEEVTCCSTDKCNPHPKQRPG

Row | SMILES | composite z-score [1] | composite z-score [2] | composite z-score [3] | z-score [4] | composite z-score [5] | composite z-score [6] | composite z-score [7] | composite z-score [8] | composite z-score [9] | composite z-score [10] | composite z-score [11] | z-score [12] | composite z-score [13] | composite z-score [14] | composite z-score [15] | composite z-score [16] | composite z-score [17] | composite z-score [18] | composite z-score [19] | composite z-score [20]
1 | COC(=O)[C@@]1(Cc2ccccc2)[C@H]2c3cc(C(=O)N4CCCC4)n(Cc4ccc(OC(F)(F)F)cc4)c3C[C@H]2CN1C(=O)c1ccccc1 | 0.716 | 1.34 | 1.4 | -0.286 (inactive) | 0.872 | 0.728 | -0.357 | 0.685 | -0.909 | 1.08 | 1.41 | -1.95 | -0.782 | 2.31 | 1.41 | 0.583 | 1.12 | 1.69 | 0.867 | 1.35
2 | COC(=O)[C@@]1(Cc2ccccc2)[C@H]2c3cc(C(=O)N(C)C)n(Cc4ccccn4)c3C[C@H]2CN1C(=O)c1ccccc1 | 1.57 | 1.44 | 1.37 | -1.58 (inactive) | 0.548 | 0.225 | -0.805 | 0.155 | -1.09 | 0.46 | -0.271 | -0.903 | -0.0545 | 1.92 | 1.35 | 0.241 | -0.0849 | 0.85 | 1.77 | 0.94
3 | C[C@@]1([C@@H](NC(=O)c2cccs2)c2ccc(-c3ccccc3)cc2)C[C@H]1C1CCCCC1 | 0.385 | -0.336 | 0.126 | -3.26 (inactive) | -0.728 | -1.74 | -0.84 | -0.671 | 0.0374 | 1.49 | -0.309 | -1.47 | -0.919 | 0.645 | 0.111 | -0.302 | -0.478 | 0.356 | 0.0643 | -0.344
4 | CC(C)C[C@@H]1NC(=O)[C@@H]2C[C@H](C(=O)NCCCC[N+](C)(C)C)[C@H](c3cccc(OCCO)c3)N2C1=O | 1.66 | -0.184 | -0.103 | -0.44 (inactive) | 0.59 | 0.914 | 0.357 | 1.31 | 1.95 | 0.88 | -0.832 | -0.604 | 1.01 | -0.863 | 0.348 | -0.0236 | 0.151 | -0.198 | 1.05 | 0.324
5 | CN(C)C(=O)[C@]1(Cc2ccccc2N=[N+]=[N-])N=C(c2ccc(OCCCO)cc2)O[C@@H]1c1ccccc1CN=[N+]=[N-] | 0.43 | 0.189 | 0.279 | -0.891 (inactive) | 1.38 | 1.32 | 0.243 | 1.3 | 0.825 | 0.764 | 1.42 | -2.55 | 0.234 | 0.668 | 0.271 | 0.0559 | 0.13 | -0.488 | 0.939 | 0.564
6 | [N-]=[N+]=NCc1ccccc1[C@H]1OC(c2ccc(OCCCO)cc2)=N[C@@]1(Cc1ccccc1N=[N+]=[N-])C(=O)NCCN1CCOCC1 | 0.879 | 0.901 | 1.15 | -0.44 (inactive) | 1.26 | 1.3 | 0.558 | 1.32 | 0.136 | 0.511 | 1.05 | -2.34 | 0.528 | 1.19 | 0.305 | 0.16 | 0.432 | 2.06 | 1.79 | 1.45
7 | OCc1ccc(-c2cc[n+](Cc3cccc(OC(F)(F)F)c3)cc2)cc1 | 0.802 | 0.44 | 0.854 | 1.36 (inactive) | 0.981 | 0.869 | 1.33 | 1.48 | 1.56 | 1.93 | 1.19 | 0.717 | 1.36 | -0.245 | -0.196 | -0.0006 | -0.0146 | 0.425 | 1.08 | 1.9
8 | C=C(/C(=C/C[C@@H](OC(C)=O)c1ccccc1OCCO)c1cnc2ccccc2c1)C(C)C | 0.85 | -0.0495 | 0.168 | -0.333 (inactive) | 1.22 | 0.312 | 0.038 | 1.15 | 0.331 | 1.7 | 0.0976 | -1.61 | 0.0798 | -0.353 | -0.236 | 0.122 | 0.0328 | 0.291 | 0.148 | 1.01
9 | COC(=O)[C@@]1(Cc2ccc(F)cc2)[C@H]2c3cc(C(=O)N(C)C)n(CCSCCO)c3C[C@H]2CN1C(=O)c1ccccc1 | 0.74 | 0.983 | 1.02 | -1.22 (inactive) | 0.438 | 0.266 | 0.168 | 0.322 | -0.0642 | 0.655 | 0.0689 | -0.663 | -0.293 | 2.32 | 0.559 | -0.0977 | 0.123 | 1.6 | 0.51 | 0.224
10 | [N-]=[N+]=NCc1ccccc1C[C@@]1(C(=O)NCCN2CCOCC2)N=C(c2ccc(OCCCO)cc2)O[C@@H]1c1ccccc1CN=[N+]=[N-] | 0.668 | 0.914 | 0.491 | 0.139 (inactive) | 1.15 | 0.602 | 0.244 | 1.29 | 0.855 | 0.817 | 1.42 | -2.7 | 0.461 | 1.68 | 0.191 | 0.0037 | 0.199 | 0.291 | 0.272 | 1.04
11 | [N-]=[N+]=NCc1ccccc1C[C@]1(C(=O)NCCN2CCOCC2)N=C(c2ccc(OCCCO)cc2)O[C@H]1c1ccccc1 | 1.69 | 0.103 | 0.826 | -0.326 (inactive) | 1.04 | 1.28 | -0.329 | 0.0637 | -0.781 | 0.527 | 1.45 | -2.64 | -0.481 | 0.835 | -0.401 | 0.0215 | 0.131 | -0.465 | 1.46 | 1.16
